High-throughput results from PubChem.
Hits are enriched below; roughly 11% of the tested compounds scored in any of these assays.
Luciferase inh – Photinus pyralis luciferase inhibition. purified P. pyralis luciferase, luminescence, biochemical. Potency, µM (doses to about 115 µM), actives largely listed as inhibitors. hit rate 2.5% among 76,000. AID 1347043; note: nearly all actives have a fitted effect of over 65% in size
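Inhibitors were tested against purified firefly luciferase in a biochemical, low-substrate format (both substrates at 10uM) and luminescence measured with a CCD imager.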
HEK293 tox – cytotoxic compounds in HEK 293 cells | HEK 293 viability, ATP luminescence (CellTiter-Glo), 48-72 h | Potency, µM (top dose mostly 115 µM), inactives show at the top dose activity change, negative = cytotoxicity, hits mostly inhibitors | hit rate 6.6% among 94,000; note: nearly all actives have a fitted effect of over 60% in size
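Pintool-delivered compounds were incubated with HEK 293 cells (250 cells/well) at 37 degree Celsius for 48 or 72 hr. ATP-dependent luminescence (CellTiter-Glo) then reported remaining viable cells.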
NPR1 antag – antagonists of human natriuretic peptide receptor Npr1; AID 1347048; HEK293 hNpr1 GloSensor cGMP, ANP-stimulated luminescence; hit rate 1.6% among 76,000; Potency, µM (titrated, usually from 46.3 µM), for inactives: top-dose activity change, negative = inhibition, usual class: inhibitors; P16066; calls by dose curve; note: nearly all actives have a fitted effect of over 60% in size
Target sequence (P16066 whole entry, looked up): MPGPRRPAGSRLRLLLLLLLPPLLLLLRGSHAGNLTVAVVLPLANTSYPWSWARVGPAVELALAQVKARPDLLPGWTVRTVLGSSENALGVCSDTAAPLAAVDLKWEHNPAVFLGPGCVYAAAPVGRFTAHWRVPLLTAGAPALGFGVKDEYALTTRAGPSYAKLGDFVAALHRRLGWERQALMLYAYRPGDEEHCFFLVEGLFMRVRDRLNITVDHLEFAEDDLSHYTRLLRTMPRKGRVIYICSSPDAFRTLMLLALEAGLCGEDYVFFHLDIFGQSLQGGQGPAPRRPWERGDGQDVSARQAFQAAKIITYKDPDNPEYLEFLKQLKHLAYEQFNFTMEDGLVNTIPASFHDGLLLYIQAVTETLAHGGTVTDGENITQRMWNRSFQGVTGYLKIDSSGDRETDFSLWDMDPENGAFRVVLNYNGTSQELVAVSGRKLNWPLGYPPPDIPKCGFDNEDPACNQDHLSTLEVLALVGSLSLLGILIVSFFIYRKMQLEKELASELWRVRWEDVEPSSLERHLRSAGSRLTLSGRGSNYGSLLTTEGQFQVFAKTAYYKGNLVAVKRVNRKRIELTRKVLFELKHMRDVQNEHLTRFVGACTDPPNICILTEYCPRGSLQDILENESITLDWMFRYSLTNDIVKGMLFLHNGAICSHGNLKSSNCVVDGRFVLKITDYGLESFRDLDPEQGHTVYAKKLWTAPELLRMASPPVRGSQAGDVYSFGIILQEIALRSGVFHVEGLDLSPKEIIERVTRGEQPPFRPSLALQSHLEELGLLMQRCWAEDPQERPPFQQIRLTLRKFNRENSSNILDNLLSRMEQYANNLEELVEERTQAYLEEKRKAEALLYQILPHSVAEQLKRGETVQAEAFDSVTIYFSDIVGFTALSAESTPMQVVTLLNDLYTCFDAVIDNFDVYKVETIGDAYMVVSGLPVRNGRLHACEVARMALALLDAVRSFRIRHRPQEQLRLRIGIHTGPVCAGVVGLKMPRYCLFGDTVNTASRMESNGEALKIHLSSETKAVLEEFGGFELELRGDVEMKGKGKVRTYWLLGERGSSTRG
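HEK293 cells stably expressing human Npr1 and cGMP GloSensor pGS-40F, loaded 2 h with 2% GloSensor reagent, given compound 30 min at room temperature. Luminescence read before and 20 min after 0.1 nM hNppA.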
3T3 cytotox – cytotoxic compounds in NIH 3T3 cells; hit rate 4.3% among 94,000; Potency, µM (series often up to 96.7 µM), inactives show top-dose activity change, negative = cytotoxicity, most hits filed as inhibitors; NIH 3T3 viability, CellTiter-Glo ATP luminescence, 48-72 h; note: nearly all actives have a fitted effect of over 55% in size
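Cytotoxicity is measured as loss of cellular ATP: NIH 3T3 cells (400/well) are exposed to compound for 48 or 72 hr at 37 °C, then CellTiter-Glo luminescence is imaged after 10 min at room temperature.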
The depositor's hits bear a star; i = inactive; ? = inconclusive; nt = no result shown; [ ] = dose if it differs, or a comment. Unless noted, calls come from the whole dose curve; as a rule, active = well fitted curve in the direction sought with a large enough effect; inconclusive = small, poorly fitted or top-dose-only effect, or another doubt; inactive = no such curve, though single readings can be large; an effect the other way counts as inactive or inconclusive. % is set by controls: 0 for no effect and ±100 for the full control effect; potency is the fitted concentration of half-maximal effect.

SMILES	Luciferase inh	HEK293 tox	NPR1 antag	3T3 cytotox
Cc1cn2nc(C(=O)NCc3ccc(C(C)C)cc3)cc2c(=O)[nH]1	14µM*	?	11%	-30%
C=CCN(C)C(=O)[C@@H]1Cc2cn(Cc3cc(C)on3)c3cccc(c23)[C@H](CC(C)C)N1	i	71µM*	2%[70.6 µM]	71µM*
CNC(=O)[C@H]1C[C@H](Oc2cccnc2)CN1S(=O)(=O)c1ccccc1C	i	-1%	-19%	-20%
O=C(c1ccc(-c2ccccc2)cc1)N1C[C@@H]2C[C@H](C1)c1ccc(NS(=O)(=O)c3cccc(F)c3)c(=O)n1C2	?	50µM*	-6%	?
O=C(NC1CCCN(c2ccnc3ccnn23)C1)c1ccc2c(c1)OCO2 (centres undefined)	nt	35µM*	nt	?
O=C(c1ccccn1)N1CCC(N2C(=O)C3(CCCCC3)C2c2ccncc2)CC1 (centres undefined)	nt	5%	nt	-10%
COc1ccccc1CN1CC[C@H](c2nc3ccc(C(F)(F)F)cc3[nH]2)C1	i	32µM*	1%[70.6 µM]	28µM*
CCOC(=O)c1ccc(N2CCN(CCC3c4cccnc4C(=O)N3c3c(C)cccc3C)CC2)cc1 (centres undefined)	nt	35µM*	nt	?
CCCCCC(=O)Nc1nc2c(s1)C[C@@H]1[C@](C)(CO)[C@H](O)CC[C@@]1(C)[C@@H]2CC(=O)N[C@H](C)c1ccccc1	i	40µM*	1%	?
CN(Cc1cc(C2CC2)n[nH]1)c1nccc(-c2cccnc2)n1	?	?	-3%	?
COc1cccc(N2C(=O)NC(=NC3CCCCC3)C23CCCN(Cc2ccc(N(C)C)cc2)C3)c1 (centres undefined)	nt	32µM*	nt	28µM*
O=C(Nc1ccc(Br)c(F)c1)c1cnc(-c2ccccc2)nc1-c1ccncc1	i	32µM*	?	25µM*
O=C(NC1CCCN(c2cc(-c3ccccc3)[nH]n2)C1)c1ccc(C(F)(F)F)cc1 (centres undefined)	i	?	-7%	?
CNC(=O)CCn1ncc2cc(OCc3ccccc3-c3cccnc3OC)ccc21	?	?	3%[70.6 µM]	?
CCn1nc(-c2cccc(-c3ccnn3C)c2)nc1N(C)C	i	79µM*	-2%	-21%
Cn1cc(CC(=O)N2CCCc3ncc(C(=O)NCC4CCCO4)cc32)c2ccccc21 (centres undefined)	i	?	0%[70.6 µM]	?
Cc1ccc(NC(=O)C2CCCN(c3ccnc4ccnn34)C2)cc1 (centres undefined)	nt	35µM*	nt	?
CC(C)CCN1CC2(CCCN(C(=O)c3cc(C(F)(F)F)[nH]n3)C2)CCC1=O (centres undefined)	i	-13%	-2%	45µM*
COC(=O)CNC(=O)C1CCCN(c2nccc(Nc3ccccc3F)n2)C1 (centres undefined)	nt	-16%	nt	-27%
COc1ccc(-c2ccccc2C(=O)NCC2CCCCC2)nn1	nt	?	nt	-27%[138 µM]
CCN(CC)CCNC(=O)c1c(-c2ccccc2)cc(=O)n2c1CCC2	nt	-7%	nt	-21%
COc1ccc(C(=O)N2CCC3(CC2)NCCc2c3[nH]c3ccccc23)cc1	i	79µM*	-3%	-34%
O=C(NC1CCC1)[C@@H]1CCCN1c1ccnc2ccnn12	nt	-28%[172 µM]	nt	?
COCCCn1c(=O)c(C(=O)Nc2cccc(Cl)c2)nc2cccnc21	nt	?	nt	-23%
COCCCNC(=O)c1ccc2oc(-c3cccnc3Cl)nc2c1	nt	-28%	nt	-23%
SMILES	Luciferase inh	HEK293 tox	NPR1 antag	3T3 cytotox
COc1ccc(CN2Cc3[nH]nc(-c4ccccc4)c3CC2=O)cc1	i	i	-1%[70.6 µM]	?
CCOc1ccc(C(=O)NC2CCCN(c3cc(-c4ccccc4)[nH]n3)C2)cc1OCC (centres undefined)	i	32µM*	-9%	?
CC(C)CNc1ccc2c(n1)C(C)(C(=O)NC1CCC(O)CC1)CN(Cc1ccccc1)C2 (centres undefined)	i	?	-11%	45µM*
COc1ccccc1-c1cc(-c2cccnc2)nc2c(C)noc12	i	-23%[172 µM]	2%[70.6 µM]	?
CN(Cc1cccc(F)c1)Cc1cccc(C(F)(F)F)c1	nt	3%[172 µM]	nt	-4%[138 µM]
CCCCN(C)C(=O)c1csc(N2CCN(c3ccccc3)CC2)n1	i	35µM*	?	?
CCCCOc1ccc(C(=O)N2CCC[C@H]2c2nc(-c3ccc(C)cc3)no2)cc1	i	22µM*	-24%	35µM*
O=C(Cc1cccs1)N1CCOc2ccc(CN3CCc4ccccc4C3)cc2C1	i	?	-23%	?
CCc1cccc2c(C(CC(=O)NCc3ccc4c(c3)OCO4)c3ccc(OC)c(OC)c3)c[nH]c12 (centres undefined)	i	35µM*	-21%	?
O=C1NC2(CCN(C(=O)c3ccc(F)cc3)C2)OCc2ccccc21 (centres undefined)	i	-6%	2%	-7%
COc1ccc(CN2C(=O)COC[C@H]2C(=O)Nc2cc(F)ccc2C)c(OC)c1	nt	-2%	nt	?
Cc1ccc(CC(=O)N2CCC(c3n[nH]c(=O)n3-c3ccccc3)CC2)cc1	i	-7%	0%	35µM*
COc1ccc(NC(=O)[C@@H]2C[C@H](c3ccc(F)cc3)N(Cc3csc(C)n3)C2)cc1	i	79µM*	-3%[70.6 µM]	?
O=C(NCc1ccccc1C(F)(F)F)C1CCCN(c2cnn(Cc3ccccc3)c(=O)c2)C1 (centres undefined)	i	45µM*	-19%	?
Cc1ccc(CNC(=O)c2ccc(NC(=O)c3cc4c(=O)[nH]c(C)cn4n3)cc2)cc1	11µM*	?	6%	-4%
CC1(c2ccccc2)N(Cc2ccccc2C#N)C(=O)OC12CCN(Cc1ccccn1)CC2 (centres undefined)	i	?	-14%	-18%
O=C(Cc1ccc(F)cc1)N1CCN(C(=O)c2nc3cccnc3n(C3CCCC3)c2=O)CC1	nt	-22%	nt	?
O=C(Cc1ccccc1)N1CCN(c2cc(-c3ccccc3)[nH]n2)CC1	i	?	-18%	?
Cc1ccc(F)c(CN2CCC3(CCNCC3)C2)c1Cl	i	?	?	?
COC1CN(C(=O)Nc2cccc(C#N)c2)CCC(=O)N(C)c2ccccc21 (centres undefined)	nt	-16%[57.5 µM]	nt	?
Cc1ccc(C(=O)NC2CCN(c3nccc(Nc4ccccc4Cl)n3)CC2)cc1	nt	1%	nt	-2%
O=C(c1ccncc1)N1CC2CCC(C1)N2Cc1ccc(-c2cncnc2)cc1	nt	?	nt	-28%
O=C(C1CCCCC1)N1Cc2[nH]cnc2C[C@H]1c1nc(-c2ccc3ccccc3c2)no1	?	?	-22%[70.6 µM]	79µM*
